697 NFkB inh – inhibitors of PMA/ionomycin-induced NF-kB reporter, 697 cells, primary screen, B-cell NF-kB inhibitor project, cell-based, luminescence, uHTS; inhibition, % at 4 µM; 330,000 compounds, 0.33% hits; 697 B-cell NF-kB luciferase reporter, 16 h; AID 435022, 2010; in the data active = inhibition above about 35%
Mdm2-MdmX inh – inhibitors of human Mdm2-MdmX association, primary screen, cell-based, luminescence, split luciferase, SaOS-2, uHTS; Protein Mdm4 (Homo sapiens) + E3 ubiquitin-protein ligase Mdm2 (Homo sapiens), …; SaOS-2 split-luciferase Mdm2/MdmX complementation; inhibition, % at 8 µM; 330,000 compounds, 3% hits; AID 485346, 2010;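 active = inhibition of at least 50% at 8 µM in the primary screen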
Target sequence (O15151 whole entry, looked up): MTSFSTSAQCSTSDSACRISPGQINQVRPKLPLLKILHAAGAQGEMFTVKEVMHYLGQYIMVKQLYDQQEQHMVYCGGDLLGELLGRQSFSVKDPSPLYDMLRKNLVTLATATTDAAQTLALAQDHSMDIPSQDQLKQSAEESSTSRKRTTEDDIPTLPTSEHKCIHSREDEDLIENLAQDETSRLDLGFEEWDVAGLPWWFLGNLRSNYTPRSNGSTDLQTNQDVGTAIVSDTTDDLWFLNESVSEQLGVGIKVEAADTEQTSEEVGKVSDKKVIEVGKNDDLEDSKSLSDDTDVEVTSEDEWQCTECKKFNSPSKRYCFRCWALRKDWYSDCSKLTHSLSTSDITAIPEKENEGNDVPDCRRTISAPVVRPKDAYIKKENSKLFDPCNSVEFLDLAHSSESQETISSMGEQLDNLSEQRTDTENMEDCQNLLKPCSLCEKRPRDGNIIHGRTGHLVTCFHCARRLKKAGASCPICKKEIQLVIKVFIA
Target sequence (Q00987 whole entry, looked up): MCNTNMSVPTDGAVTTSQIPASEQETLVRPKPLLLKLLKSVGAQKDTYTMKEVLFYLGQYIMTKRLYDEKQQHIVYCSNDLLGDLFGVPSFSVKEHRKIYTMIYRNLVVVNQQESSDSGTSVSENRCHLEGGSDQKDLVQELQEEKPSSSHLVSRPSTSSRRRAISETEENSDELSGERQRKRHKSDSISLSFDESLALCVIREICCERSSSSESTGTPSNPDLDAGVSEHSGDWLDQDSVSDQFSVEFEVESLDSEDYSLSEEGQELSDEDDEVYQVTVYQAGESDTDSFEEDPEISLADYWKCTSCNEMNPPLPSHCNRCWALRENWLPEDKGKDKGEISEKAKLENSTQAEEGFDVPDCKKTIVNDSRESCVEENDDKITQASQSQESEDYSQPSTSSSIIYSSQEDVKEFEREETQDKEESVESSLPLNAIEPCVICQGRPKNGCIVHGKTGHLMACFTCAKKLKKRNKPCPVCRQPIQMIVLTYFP
Gli-Sufu antag – Gli-Sufu pathway antagonists, primary screen, luciferase luminescence, Sufu-KO-LIGHT cells, uHTS; Sufu-KO-LIGHT fibroblasts, Gli luciferase reporter luminescence; inhibition, % at 5 µM; 340,000 compounds, 0.74% hits; AID 588413, 2011;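 active = inhibition above about 55%, limit read from the data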;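 also: 0% = DMSO-treated cells and 100% = wells with medium but no cells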
Jurkat NFkB inh – inhibitors of induced NF-kB luciferase reporter, primary screen, TCR NF-kB activation inhibitor project, cell-based, luminescence, uHTS | Jurkat, PMA/ionomycin-induced NF-kB luciferase reporter | inhibition, % at 4 µM | 330,000 compounds, 0.53% hits; in the data active = inhibition above about 50%
aSyn UTR inh – MLPCN primary screen, SNCA 5' untranslated region | alpha-synuclein 5'UTR reporter, inhibitor activity | inhibition, % (tested at 7.5 µM) | 300,000 compounds, 0.82% hits | AID 1813, 2009; in the data active = inhibition above about 60%;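 also: H4 neuroglioblastoma cells stably carrying SNCA 5'UTR luciferase fusion; 0% = DMSO wells and 100% = positive control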
CSC inhib – cancer stem cell viability inhibitors, primary screen, luminescence; cancer stem cell-like cells viability; inhibition, % at 7.5 µM; 300,000 compounds, 1.1% hits; AID 2717, 2010; in the data active = inhibition above about 75%; tested in HMLE shEcad cells
Gli antag conf – Gli-SUFU pathway antagonists, confirmation, single concentration, luciferase luminescence, Sufu-KO-LIGHT cells; shares compounds with Gli-Sufu antag; Gli luciferase reporter; inhibition, % at 5 µM; 2,500 compounds, 40% hits; AID 602428, 2012;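 active = mean inhibition at 5 µM reaching about 45%, limit read from the data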;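 also: plate controls were DMSO-treated cells for no effect and wells lacking cells for full effect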
SufuKO cytotox – cytotoxicity in Sufu-KO-LIGHT cells, confirmation, cytotoxicity control for Gli-SUFU antagonist project, cell-based, ATP luminescence, single concentration | 2,500 compounds, 32% hits | cytotoxicity, % at 5 µM | shares compounds with Gli-Sufu antag;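 active = mean cytotoxicity at 5 µM above about 25%, limit read from the data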;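 also: cells exposed to compound overnight for roughly 16 to 18 hours; plate controls were DMSO wells with cells for no effect and medium without cells for full effect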
Wnt3a cs – Wnt3a reporter signal inhibition, confirmation, counter-screen for Gli-SUFU antagonist project, Wnt-LIGHT cells, luminescence, single concentration | 2,500 compounds, 20% hits | Wnt3a-driven luciferase reporter | inhibition, % at 6.25 µM | shares compounds with Gli-Sufu antag;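 active = mean inhibition above about 25%, limit read from the data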
The depositor's hits bear a star. This is a sample that favours compounds with a hit; in the whole collection about 4.5% have one here.

Results for c1ccc(-c2nc(NCCCn3ccnc3)c3ccccc3n2)cc1 ?
697 NFkB inh: 4; Mdm2-MdmX inh: 30; Gli-Sufu antag: 21; Jurkat NFkB inh: 14; aSyn UTR inh: -34; CSC inhib: -2

Results for COc1cc(C(C(=O)NC2CCCC2)N(C(=O)c2snc(C(N)=O)c2N)c2ccccc2)cc(OC)c1OC (centres undefined) ?
697 NFkB inh: -10; Mdm2-MdmX inh: 6; Gli-Sufu antag: 2; Jurkat NFkB inh: -19; aSyn UTR inh: 9; CSC inhib: 2

Results for COc1ccc(CNCC(C)NCc2ccc(OC)c(OC)c2)cc1OC (centres undefined) ?
697 NFkB inh: -1; Mdm2-MdmX inh: 18; Gli-Sufu antag: 61*; Jurkat NFkB inh: 15; aSyn UTR inh: -11; CSC inhib: -11; Gli antag conf: 7; SufuKO cytotox: 25; Wnt3a cs: -28

How did Cc1ccc(/C=C2\SC(=S)N(CC(=O)Nc3cccnc3)C2=O)cc1 do in these assays?
697 NFkB inh: -1; Mdm2-MdmX inh: 18; Gli-Sufu antag: 0; Jurkat NFkB inh: 1; aSyn UTR inh: 17; CSC inhib: 8

How did CC(C)[C@H]1COCCS(=O)(=O)N1Cc1ccccc1-c1cccc2c1oc1ccccc12 do in these assays?
697 NFkB inh: 5; Mdm2-MdmX inh: 33; Gli-Sufu antag: 93*; Gli antag conf: 24; SufuKO cytotox: 7; Wnt3a cs: -40

How did O=C(CCC1CCCC1)NNC(=O)c1ccccc1O do in these assays?
697 NFkB inh: -26; Mdm2-MdmX inh: 5; Gli-Sufu antag: -7; Jurkat NFkB inh: -3; aSyn UTR inh: 5; CSC inhib: -14

How did Clc1ccc(-c2cn(-c3ccccc3)c3[n+]2CCS3)cc1 do in these assays?
697 NFkB inh: -18; Mdm2-MdmX inh: 2; Gli-Sufu antag: 56*; Jurkat NFkB inh: 7; aSyn UTR inh: -21; Gli antag conf: 56*; SufuKO cytotox: 24; Wnt3a cs: -12

What do the screens show for `Nc1nc(Nc2ccccc2)nc2ccccc12`?
697 NFkB inh: -145; Mdm2-MdmX inh: -217; Gli-Sufu antag: -90; Jurkat NFkB inh: -112; aSyn UTR inh: -82; CSC inhib: 22

How did COc1ccc(C(=O)N/C(=C/c2ccccc2F)C(=O)NCCN2CCOCC2)cc1OC do in these assays?
697 NFkB inh: -41; Mdm2-MdmX inh: -18; Gli-Sufu antag: 71*; Jurkat NFkB inh: -29; aSyn UTR inh: 13; CSC inhib: 1; Gli antag conf: 23; SufuKO cytotox: 10; Wnt3a cs: -4

Results for CCn1nnc(NC(=O)C(c2ccccc2)c2ccccc2)n1 ?
697 NFkB inh: 6; Mdm2-MdmX inh: -22; Gli-Sufu antag: 59*; Jurkat NFkB inh: 0; aSyn UTR inh: -24; CSC inhib: 9; Gli antag conf: 19; SufuKO cytotox: 13; Wnt3a cs: -7

Results for O=C(COC(=O)c1cccc(Cl)c1)Nc1cc(Cl)ccc1Oc1ccccc1 ?
697 NFkB inh: 4; Mdm2-MdmX inh: 1; Gli-Sufu antag: -25; Jurkat NFkB inh: 3; aSyn UTR inh: -10; CSC inhib: 15

How did CCN(Cc1ccccc1)Cc1ccc(OCc2ccccc2)cc1 do in these assays?
697 NFkB inh: 0; Mdm2-MdmX inh: 5; Gli-Sufu antag: 59*; Jurkat NFkB inh: -23; aSyn UTR inh: -30; CSC inhib: 36; Gli antag conf: 2; SufuKO cytotox: 20; Wnt3a cs: -17

How did COc1cc2c(cc1OC)C(C(=O)Nc1ccccc1N1CCN(C)CC1)C1c3ccccc3CCN1C2=O (centres undefined) do in these assays?
697 NFkB inh: 13; Mdm2-MdmX inh: 22; Gli-Sufu antag: 56*; Jurkat NFkB inh: 7; aSyn UTR inh: 11; CSC inhib: -16; Gli antag conf: 34; SufuKO cytotox: 20; Wnt3a cs: -10

How did Cc1ccc(Cn2c(-c3nonc3N)nc3ccccc32)cc1 do in these assays?
697 NFkB inh: 4; Mdm2-MdmX inh: 36; Gli-Sufu antag: 6; Jurkat NFkB inh: 33; aSyn UTR inh: 23; CSC inhib: -7

How did COC(=O)c1sc(S(=O)(=O)Nc2ccc(Br)cc2)c(C(=O)OC)c1C do in these assays?
Gli-Sufu antag: -2; CSC inhib: 9

Results for Cc1ccc(C(=O)N2CCCCC2C(=O)O)cc1S(=O)(=O)N1CCCCC1 (centres undefined) ?
697 NFkB inh: 7; Mdm2-MdmX inh: 12; Gli-Sufu antag: 4; Jurkat NFkB inh: 3; CSC inhib: -1

Results for N#Cc1ccsc1NC(=O)CSc1ncn[nH]1 ?
697 NFkB inh: 0; Mdm2-MdmX inh: 6; Gli-Sufu antag: -11; Jurkat NFkB inh: 1; aSyn UTR inh: -43; CSC inhib: -2

How did CCOC(=O)c1ccc(NC(=O)Nc2ccc(Cl)cn2)cc1 do in these assays?
697 NFkB inh: 4; Mdm2-MdmX inh: -15; Gli-Sufu antag: -14; Jurkat NFkB inh: -1; aSyn UTR inh: -34

How did COc1ccc(Cl)cc1NC(=O)CSc1nnc(-c2ccco2)o1 do in these assays?
697 NFkB inh: 10; Mdm2-MdmX inh: 18; Gli-Sufu antag: 2; Jurkat NFkB inh: 6; aSyn UTR inh: -7; CSC inhib: -9

How did CC(NC(=O)C12CC3CC(CC(C3)C1)C2)C(=O)N/N=C/C1=C(N2CCOCC2)C(=C\c2ccccc2)/CC1 (centres undefined) do in these assays?
697 NFkB inh: -19; Mdm2-MdmX inh: 12; Gli-Sufu antag: 6; Jurkat NFkB inh: 7; aSyn UTR inh: 50; CSC inhib: 4

Results for O=C(N/N=C(\c1ccccc1)c1cccnc1)c1ccc(O)cc1 ?
697 NFkB inh: 18; Mdm2-MdmX inh: 13; Gli-Sufu antag: -16; Jurkat NFkB inh: -1; aSyn UTR inh: -2; CSC inhib: -8

What do the screens show for `COc1ccc(NC(=S)Nc2ccccn2)cc1`?
697 NFkB inh: -120; Mdm2-MdmX inh: -141; Gli-Sufu antag: -30; Jurkat NFkB inh: -95; aSyn UTR inh: -168; CSC inhib: -1

From PubChem BioAssay
